Test results: ChEMBL document CHEMBL3433997, “St. Jude Leishmania screening dataset” (2016)
Several values for one entry are separate records, joined by “and”; a condition that tells them apart may be missing. Identical values can stand only once.

What was measured:
Type in all cases: functional
[1] = biological target: Solute carrier family 2, facilitated glucose transporter member 1 (Homo sapiens) (UniProt P11166); test: ST_JUDE_LEISH: Cytotoxicity at 2uM final concentration against transgenic Leishmania Mexicana promastigotes LmGLUT1 that are glucose transport deficient and complemented with the human glucose transporter GLUT1. Activity is measured by DNA content using SYBR green in vitro
Sequence of Solute carrier family 2, facilitated glucose transporter member 1 (Homo sapiens) (P11166 whole entry): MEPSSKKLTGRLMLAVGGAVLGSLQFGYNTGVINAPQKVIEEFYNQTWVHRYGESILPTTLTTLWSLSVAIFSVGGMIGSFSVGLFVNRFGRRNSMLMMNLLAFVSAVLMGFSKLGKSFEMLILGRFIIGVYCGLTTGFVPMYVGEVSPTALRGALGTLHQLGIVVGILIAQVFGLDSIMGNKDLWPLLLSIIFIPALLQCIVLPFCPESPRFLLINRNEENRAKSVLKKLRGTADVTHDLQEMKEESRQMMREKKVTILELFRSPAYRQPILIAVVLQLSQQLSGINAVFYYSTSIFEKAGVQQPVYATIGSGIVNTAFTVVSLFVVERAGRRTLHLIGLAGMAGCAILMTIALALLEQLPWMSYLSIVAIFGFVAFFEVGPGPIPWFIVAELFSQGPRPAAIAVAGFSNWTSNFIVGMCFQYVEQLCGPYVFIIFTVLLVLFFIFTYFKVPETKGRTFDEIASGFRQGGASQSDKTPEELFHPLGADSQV

[2] = biological target: Hexose transporter 1 (Plasmodium falciparum) (UniProt O97467); test: ST_JUDE_LEISH: Cytotoxicity at 2uM final concentration against transgenic Leishmania Mexicana promastigotes LmPfHT that are glucose transport deficient and complemented with the Plasmodium falciparum hexose transporter. Activity is measured by DNA content using SYBR green in vitro
[3] = biological target: Glucose transporter (Leishmania mexicana) (UniProt O61059); test: ST_JUDE_LEISH: Cytotoxicity at 2uM final concentration against transgenic Leishmania Mexicana promastigotes LmGT2 that are glucose transport deficient and complemented with the L. Mexicana glucose transporter 2. Activity is measured by DNA content using SYBR green in vitro

Row | SMILES | inhibition [1] | inhibition [2] | inhibition [3]
1 | C=C[C@H]1CN2CC[C@@H]1C[C@H]2[C@H](O)c1cc(-c2ccc(F)cc2)nc2ccc(OC)cc12 | 6.56% | 4.6% | 3.68%
2 | CC[C@H]1CN2CC[C@H]1C[C@H]2[C@H](O)c1cc(-c2ccc(F)cc2)nc2ccc(OC)cc12 | 0.09% | -0.06% | 1.25%
3 | O=C(/C=C/c1ccc(Cl)c(Cl)c1)N1CCC(CN2CCC(c3c[nH]c4ccccc34)C(O)C2)CC1 (stereo unspecified) | 7.48% | 2.3% | 0.72%
4 | COCCNCc1cccc(-c2ccccc2CN(C(=O)Nc2ccccc2)C2CCN(Cc3ccccc3)CC2)c1 | -0.65% | -2.21% | 4.23%
5 | Cn1nc(-c2ccc(S(=O)(=O)N3CCC(CN4CCC(c5c[nH]c6ccccc56)CC4)CC3)s2)cc1C(F)(F)F | 0.1% | 2.15% | -1.24%
6 | O=C(NC1CCC(CN2CCC(c3c[nH]c4ccccc34)CC2)CC1)c1cc(-c2ccccc2Cl)oc1C(F)(F)F (stereo unspecified) | 0.8% | 1.05% | 0.55%
7 | O=C(NC1CCC(CN2CCC(c3c[nH]c4ccccc34)CC2)CC1)c1cc2cccc([N+](=O)[O-])c2[nH]1 (stereo unspecified) | -2.16% | 2.66% | -0.94%
8 | CCN1CCC2(c3cccc(OC)c3)Cc3nc4ccccc4c(-c4ccccc4)c3CC2C1 (stereo unspecified) | 3.21% | 1.3% | 2.12%
9 | Cc1cc(O)cc2c(C3CCN(CC4CCN(C(=O)/C=C/c5ccc(Cl)c(Cl)c5)CC4)CC3)c[nH]c12 | 0.1% | -0.37% | 0.13%
10 | O=C(/C=C/c1ccc(Cl)c(Cl)c1)NCc1ccc(CN2CCC(c3c[nH]c4ccccc34)CC2)cc1 | 2.64% | 2.44% | 0.41%
11 | CC(C)CNCc1cccc(-c2ccc(CN(C(=O)c3cccs3)C3CCN(Cc4ccccc4)CC3)cc2)c1 | 2.62% | 4.53% | 6.86%
12 | CC[C@H]1CN2CC[C@H]1C[C@H]2[C@H](O)c1cc(-c2ccccc2F)nc2ccc(OC)cc12 | 0.68% | 1.58% | 0.34%
13 | CC(Cc1ccc(OCCOc2ccccc2)cc1)NCC(O)c1cccc(Cl)c1 (stereo unspecified) | 0.57% | 1.43% | 1.19%
14 | C/C=C1/CN2CC[C@H]1C[C@H]2[C@H](O)c1ccnc2ccc(O)cc12 | -0.31% | -1.31% | -0.61%
15 | CN(c1cc(NC(=O)c2cccs2)ccn1)C1CCN(Cc2cccc(C#N)c2)CC1 | 8.2% | 9.92% | 8.95%
16 | Cc1ccc(CC(C)NCC(O)c2cccc([N+](=O)[O-])c2)cc1 (stereo unspecified) | 0.3% | -0.33% | 1.06%

Row | SMILES | inhibition [1] | inhibition [2] | inhibition [3]
17 | CCCCCCCN1C2CCC1CC(CCOc1ccnc3ccc(OC)cc13)C2 (stereo unspecified) | 11.4% | 8.68% | 11%
18 | CC(C)CNCc1cccc(-c2ccc(CN(C(=O)Nc3ccccc3)C3CCN(Cc4ccccc4)CC3)cc2)c1 | 2.16% | 2.2% | 2.04%
19 | CN1CC=C(C=Cc2c[nH]c3ccccc23)CC1 | 0.96% | 2.14% | 3.25%
20 | CCOc1ccc(CN(CCc2ccc3c(c2)OCO3)Cc2cc(OC)ccc2O)cc1 | 4.49% | 4.01% | 6.07%
21 | COc1ccc2[nH]cc(C3CCN(Cc4ccc(NC(=O)c5ccc(-c6ccccc6)cc5)cc4)CC3)c2c1 | 3.87% | 2.27% | 3.28%
22 | O=C(/C=C/c1c(Cl)cccc1Cl)NC1CCC(CN2C3CCC2CC(c2c[nH]c4ccccc24)C3)CC1 (stereo unspecified) | 2.07% | 1.89% | -0.2%
23 | CC(C)C[C@H](Nc1ccc(C#N)c2ccccc12)C(=O)N[C@@H]1CCCc2ccccc21 | 3.96% | 1.88% | 1.15%
24 | N#Cc1c(Cl)cccc1Oc1ccc(S(=O)(=O)NC2CCC(CN3CCC(c4c[nH]c5ccccc45)CC3)CC2)cc1 (stereo unspecified) | 0.9% and 1.4% | 1.87% and 1.07% | 0.19% and -0.57%
25 | COC(C(=O)OCCC1CCCN1C)(c1ccccc1)c1ccccc1 (stereo unspecified) | -0.93% | -0.75% | -4.58%
26 | CCCCOC(C(=O)OCC1CCCN1C)(c1ccccc1)c1ccccc1 (stereo unspecified) | -0.11% | 1.91% | 2.05%
27 | Cc1[nH]c2ccccc2c1C1=CCN(CC2CC2C(=O)c2ccccc2)CC1 (stereo unspecified) | 10.7% | 9.13% | 8.4%
28 | C[C@@H](CC1CCCCC1)NCc1ccccc1O | 4.7% | 11.1% | 3.31%
29 | CCCCCCCc1cc(=O)c2ccccc2[nH]1 | 12.7% | 3.61% | 1.21%
30 | COc1ccc(C[C@H]2NC[C@H](O)[C@H]2OC(C)=O)cc1 | 105% | 103% | 92.1%
31 | CCCCCCCn1c(=O)c(C(=O)Nc2c(C)cccc2C)c(O)c2ccccc21 | 2.89% | 1.98% | 3.35%
32 | O=C(/C=C/c1cc(F)cc(C(F)(F)F)c1)N1CCC(CN2CCC(c3c[nH]c4ccccc34)CC2)CC1 | 0.47% | 1.39% | 2.96%
